Most compounds without a hit are left out; they make up all but 1.5% or so of the library.
IDE cell inh = inhibits human insulin-degrading enzyme in HEK cells | P14735 | FAbetaB cleavage, fluorescence polarization | inhibition, % at 5.59 µM | 320,000 tested, 0.41% active | AID 434962;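 active means percent inhibition above the average of all tested compounds plus 3 SD, set per screening campaign, cut at about 16% in these data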;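 further: IDE supplied by intact live HEK cells; FP after avidin binding of uncleaved biotin substrate so inhibition keeps polarization high; 0% = DMSO wells and 100% = 60 µM reference IDE inhibitor Ii1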
CRFR2-BP antag = CRF-BP/CRF-R2 complex antagonism. HEK293 CRF-R2/CRF-BP, CRF-induced calcium fluorescence. inhibition, % at 11.8 µM. 350,000 tested, 0.59% active. AID 588475;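 active means inhibition of the ligand-induced calcium signal above about 50% at the single tested concentration, limit read from the data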
Cardiac RTF inh = cardiac RTF calcium desensitization; P19429+P45379; IANBD-labeled cardiac RTF, Ca2+ fluorescence; inhibition, % at 7.15 µM; 340,000 tested, 0.12% active; AID 493244;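 active means inhibition above the mean inhibition of all tested compounds plus 3 SD, cut at about 17% in these data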;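 further: assay run at fixed EC70 calcium of 1.6 mM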
CRFBP-R2 agonist = CRF-BP/CRF-R2 complex agonism; activation, % at 13.2 µM; HEK293 CRF-R2/CRF-BP, calcium dye fluorescence (FLIPR); percent of saturating CRF peptide response; 350,000 tested, 0.46% active;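 active means activation of at least 50%, plus an integration ratio under a set limit after plate pattern correction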;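 further: plate controls were neutral control wells without compound for no effect and CRF at EC100 for full effect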
IDE cell activ = IDE (human) activation, cell-based; P14735; HEK cells, FAbeta-B cleavage, fluorescence polarization; 0% vehicle, 100% cell-free pure enzyme wells; activation, % at 5.96 µM; 340,000 tested, 0.073% active; AID 493087;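 active means activation above the mean of all tested compounds plus 3 SD, set per screening campaign, cut at about 17% in these data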
RTF Ca sens act = cardiac RTF calcium sensitization | IANBD-labeled TnC RTF fluorescence at EC20 calcium; 0% EC20 calcium, 100% full calcium | activation, % at 7.2 µM | P19429+P45379 | AID 493008 | 340,000 tested, 0.24% active;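 active means activation above the mean over all tested compounds plus 3 SD, cut at about 30% in these data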;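 further: rise in fluorescence read as greater calcium sensitivity of cardiac thin filaments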
* marks the source's active call; other numbers are inactive results; / = no result shown.

SMILES | IDE cell inh | CRFR2-BP antag | Cardiac RTF inh | CRFBP-R2 agonist | IDE cell activ | RTF Ca sens act
CCCCCN(C(=O)CCC(=O)OCC(=O)c1ccc(F)c(F)c1)c1c(N)n(CCCC)c(=O)[nH]c1=O | -4.1 | 14.4 | -8.2 | -0.9 | 2.0 | -20.0
CSCCC(NC(=O)c1ccccc1)C(=O)N/N=C(\C)c1ccccc1 (centres undefined) | -4.9 | -90.3 | 0.1 | 111.5* | -0.8 | -6.9
Cc1ccccc1NC(=O)c1cc(S(=O)(=O)c2ccccc2)ccc1Cl | 3.0 | 9.3 | -2.7 | -2.6 | -3.6 | 7.1
CC1CCC(NC(=O)c2cccc(S(=O)(=O)N3CCN(c4ccc(F)cc4)CC3)c2)CC1 (centres undefined) | 5.9 | -29.7 | -2.8 | 5.9 | 4.5 | 3.5
O=C(NN=Cc1cccc2ccccc12)C1CC1 | / | -5.6 | 8.1 | -4.4 | 1.4 | -7.5
CCOC(=O)c1c(N2C(=O)Nc3ccccc3N2O)n[nH]c1-c1cccc(Cl)c1 | 2.7 | 67.9* | -1.4 | -0.3 | 2.0 | -1.0
COc1cccc(C2CCCN2Cc2nc(-c3cnccn3)no2)c1 (centres undefined) | 4.0 | 116.0* | -16.5 | 0.6 | 6.7 | 1.4
O=C1/C(=C/c2ccccc2)CCCc2ccccc21 | 2.6 | -2.3 | 2.0 | -0.4 | 4.7 | -2.2
COc1cc([N+](=O)[O-])ccc1N/C=C/C(=O)c1cccs1 | 9.0 | -116.9 | -492.7 | 83.9* | 2.3 | 287.5*
CC1(C)Cc2c(sc(/N=C/N3CCCC3)c2C#N)C(C)(C)N1 | -5.4 | 61.9* | -17.2 | 9.8 | 1.9 | 0.6
CCC1Oc2ccc(C)cc2N(CC(=O)NCCN2CCOCC2)C1=O (centres undefined) | 1.4 | 4.2 | -2.4 | 1.3 | 3.8 | -1.8
Cc1ccc(C)c(N(CC(=O)NC2CCCC2)C(=O)CCC(=O)Nc2cc(C)on2)c1 | 2.2 | -0.2 | 3.1 | -2.5 | 4.7 | -5.6
Cc1ccc(SCc2ccc(C(=O)Nc3ccccc3C(=O)NC(C)C)cc2)cc1 | -3.3 | -24.6 | -20.7 | 7.9 | 9.3 | -5.3
Nc1nc(F)nc2c1ncn2[C@@H]1O[C@H](CO)[C@@H](O)[C@H]1O | 5.9 | 18.8 | -27.4 | -1.0 | 10.0 | 5.1
COCCC(=O)N1CCC(C(=O)Nc2ccc(Oc3ccccc3)nc2)CC1 | 0.2 | 6.4 | 0.7 | 2.3 | 5.5 | -6.7
Cc1ccc(NC(=O)C2C3C=CC4(CN(Cc5cccnc5)C(=O)C24)O3)cc1 (centres undefined) | 7.7 | -4.7 | -9.3 | -2.9 | 18.4* | -3.7
CCCN(CC(=O)Nc1ccccc1C)C(=O)c1nn(CC)c(=O)c2ccccc12 | -1.5 | -5.3 | -6.2 | -4.3 | 2.5 | 4.8
Cc1cccc(C)c1N1CCN(C(=O)c2ccc3c(c2)OCO3)CC1 | 1.4 | 61.1* | 1.2 | -0.1 | 3.2 | -2.8
CCN(CC)c1nc(C=Cc2ccc(N(C)C)cc2)c2nccnc2n1 | / | -210.7 | / | 214.6* | / | /
Cc1cccc(-c2noc(C(C)NC(=O)c3ccco3)n2)c1 (centres undefined) | 0.0 | 107.8* | -22.1 | 1.2 | 3.2 | -7.9
CCOC(=O)C1CCCN(C(=O)c2cccc(S(=O)(=O)N(Cc3ccccc3)c3ccccc3OC)c2)C1 (centres undefined) | 5.6 | 50.9* | -1.6 | -1.7 | 3.7 | -8.3
CC(C)(C)S(=O)N1Cc2cc(CO)ccc2[C@@H]1CCO (some centres undefined) | / | 1.2 | -8.9 | 7.3 | -1.2 | -0.3
CN1C(=O)NC(c2ccccc2)C2=C1CN(CCc1ccccc1)C2=O (centres undefined) | 0.9 | 124.8* | -1.2 | 0.2 | 4.7 | 0.6
CN(Cc1nc2ccccc2c(=O)[nH]1)C(=O)c1cc(-c2ccc(Br)cc2)nc2ccccc12 | / | -0.3 | 2.7 | 2.1 | -13.1 | -2.9
COc1ccccc1NS(=O)(=O)c1cccc(C(=O)NCC(c2cccs2)N(C)C)c1 (centres undefined) | / | 0.4 | 5.9 | 2.8 | 7.0 | 0.5
SMILES | IDE cell inh | CRFR2-BP antag | Cardiac RTF inh | CRFBP-R2 agonist | IDE cell activ | RTF Ca sens act
CC(C)(C)C(=O)/C(=C/c1ccc(Cl)cc1)n1cncn1 | / | 54.6* | -8.2 | 28.7 | 3.4 | -0.7
Fc1ccc(COc2ccccc2CNCc2ccncc2)cc1 | 17.4* | 3.6 | -9.4 | -1.6 | -13.7 | -0.3
O=C1c2cccc3c([N+](=O)[O-])ccc(c23)C(=O)N1O | -2.2 | -5.6 | -8.3 | 11.1 | 2.1 | 7.4
O=C1N=c2ccccc2=C1c1sc(Nc2ccc(O)cc2)nc1O | / | 60.1* | 15.3 | 1.6 | 7.8 | -10.0
O=C(NC1CCCCC1)C1CCN(C(=O)c2ccccc2Cl)CC1 | 2.4 | -6.1 | 4.8 | -0.6 | 7.3 | -1.5
COc1ccc(C(C(=O)NC2CCCC2)N(Cc2ccccc2)C(=O)c2nsc(Cl)c2Cl)cc1 (centres undefined) | -4.7 | -5.0 | -1.1 | 1.4 | 8.2 | -1.6

High-throughput results (PubChem)
